# Test results: PubChem BioAssay
# Values joined by “and” are separate entries in the source; they are usually repeats but may differ in a detail not shown here. Equal entries are not always repeated. Active and inactive are the calls of the source. Unless noted, no rule for the calls is given here.
# How the values were obtained:
# [1] = tested on: Wnt5a (protein binding on small-molecule microarray); assay: small molecules binding Wnt5a protein – biophysical, small-molecule microarray, 635/667 nm fluorescence, primary screen (AID 1142); settings: 635 nm fluorescence, higher = more signal;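 also: fluorescence read at 667 nm with signal to noise per printed feature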
# [2] = ATP-based viability of Huh7 replicon cells – cell-based, CellTiter-Glo luminescence, basal, 48 h, cytotoxicity control for HCV replication inhibitor project, primary screen (AID 1143); settings: higher = more signal, called active from +8 up or from −8 down;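 also: Huh7 hepatoma cells carrying a hepatitis C replication reporter with no stimulus; test concentration not given here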
# [3] = Pseudomonas biofilm growth suppression – PAO1 strain, BacTiter-Glo luminescence, LB-PBS, primary screen (AID 1144); settings: P. aeruginosa PAO1 biofilm, 12 h, higher = more signal
# [4] = basal CRE-LacZ reporter activity in PC12 – cell-based, unstimulated, primary screen (AID 1145); settings: no forskolin, luminescence, 4.5 h, higher = more signal, called active from +8 up or from −8 down
# [5] = forskolin-driven CRE-LacZ activity in PC12 – cell-based, CRE-LacZ reporter, forskolin-stimulated, primary screen (AID 1146); settings: luminescence, 4.5 h, higher = more signal, called active from +8 up or from −8 down;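 also: PC12 cells with 6xCRE LacZ reporter stimulated by forskolin 10 µM; beta-galactosidase reporter signal reflecting CREB driven transcription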
# [6] = biological target: Streptavidin (Streptomyces avidinii) (UniProt P22629); assay: compounds binding control protein streptavidin – biophysical, small-molecule microarray, 635/667 nm fluorescence, artefact control for SMM compound annotation, primary screen (AID 1147); settings: higher = more signal;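 also: signal reflects streptavidin binding to arrayed compounds as a control protein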
# [7] = probe aInhba binding on compound microarray – biochemical, small-molecule microarray, 635/667 nm fluorescence, primary screen (AID 1148); settings: higher = more signal;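 also: score merges 667nm spot fluorescence with signal-to-noise for antibody binding to printed compounds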
# Torsin-1A (Homo sapiens) [8] = biological target: Torsin-1A (Homo sapiens) (UniProt O14656); assay: TOR1A wild-type binding on microarray – cell lysate, small-molecule microarray, lysate, 635/667 nm, primary screen (AID 1149); settings: COS7 hTOR1A-WT lysate, 635 nm fluorescence, higher = more signal
# Torsin-1A (Homo sapiens) [9] = biological target: Torsin-1A (Homo sapiens) (UniProt O14656); assay: torsin A mutant lysate binding on microarrays – cell lysate, small-molecule microarray, COS7 lysate, 635/667 nm fluorescence, primary screen (AID 1150); settings: COS7 hTOR1A mutant lysate, 635 nm fluorescence, higher = more signal;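 also: score pools 667 nm emission and signal to noise measuring lysate protein binding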
# [10] = tested on: Sonic hedgehog protein (Shh); assay: Sonic hedgehog microarray binding compounds – biochemical, small-molecule microarray, 635/667 nm fluorescence, primary screen (AID 1151); settings: 635 nm fluorescence, higher = more signal;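 also: Shh protein binding to compounds spotted on small-molecule microarray slides; score combines spot fluorescence intensity with signal-to-noise across triplicate slides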
# Chain of Streptavidin (Streptomyces avidinii) (P22629 whole entry, looked up): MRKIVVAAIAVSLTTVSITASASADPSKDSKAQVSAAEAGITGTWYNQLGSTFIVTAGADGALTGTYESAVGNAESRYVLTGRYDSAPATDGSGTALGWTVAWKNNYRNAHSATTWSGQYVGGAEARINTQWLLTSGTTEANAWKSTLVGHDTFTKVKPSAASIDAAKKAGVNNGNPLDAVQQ
# Chain of Torsin-1A (Homo sapiens) (O14656 whole entry, looked up): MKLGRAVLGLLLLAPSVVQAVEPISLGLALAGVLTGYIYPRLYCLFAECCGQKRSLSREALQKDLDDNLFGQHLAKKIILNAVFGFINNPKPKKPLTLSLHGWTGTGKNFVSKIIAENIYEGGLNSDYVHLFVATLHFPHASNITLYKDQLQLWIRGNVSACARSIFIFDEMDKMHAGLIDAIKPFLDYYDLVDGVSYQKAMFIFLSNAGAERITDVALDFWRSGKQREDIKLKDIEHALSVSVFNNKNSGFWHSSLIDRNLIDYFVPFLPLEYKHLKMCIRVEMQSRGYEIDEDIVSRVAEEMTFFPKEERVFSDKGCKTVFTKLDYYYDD
SMILES,composite z-score [1],z-score [2],z-score [3],z-score [4],z-score [5],composite z-score [6],composite z-score [7],composite z-score (Torsin-1A (Homo sapiens) [8]),composite z-score (Torsin-1A (Homo sapiens) [9]),composite z-score [10]
CCN1C(=O)[C@H]2[C@H]3[C@H](O)[C@H](O)CC(=NNC(=O)OCc4ccc(OC)cc4)[C@H]3CC[C@H]2C1=O,0.153,-0.0769 (inactive),0.619 (inactive),0.344 (inactive),-0.287 (inactive),0.398,0.124,0.275,-0.023,-0.121
C=C[C@H](OC)[C@@H](O)c1ccc(OCCO)cc1,-0.181 and -0.509,-0.238 (inactive) and 0.881 (inactive),-0.354 (inactive) and -1.35 (inactive),0.833 (inactive) and -0.0533 (inactive),0.2 (inactive) and -1.46 (inactive),-1.59 and -1.75,-0.258 and -0.244,-1.15 and -1.11,-0.812 and -1.99,-0.459 and -0.143
CO[C@@H]1C=CCC(=O)N2CCC[C@H]2C(=O)OC[C@H](C)C(=O)OC[C@H]1C,-0.0492,0.0002 (inactive),-0.789 (inactive),-0.113 (inactive),-0.192 (inactive),-0.69,-0.186,0.772,1.63,1.64
C=CCN(C(=O)C(c1cccs1)N(C(=O)/C=C\C(=O)O)c1ccc(CCO)cc1)c1ccc(OC)cc1 (stereo not given),-1.21 and -1.14,0.369 (inactive) and 0.0408 (inactive),-2.25 (inactive) and -0.545 (inactive),-0.358 (inactive) and 0.463 (inactive),-0.308 (inactive) and 0.311 (inactive),-1.31 and -0.93,-0.257 and -0.203,-3.35 and -2.12,0.425 and -1.7,-1.17 and -0.672
COC(=O)CC=C[C@@H](C)[C@@H](CO)NS(=O)(=O)c1ccc(C)cc1,0.234 and 0.125,0.577 (inactive) and -0.18 (inactive),0.773 (inactive) and -0.379 (inactive),1.1 (inactive) and 0.288 (inactive),-0.196 (inactive) and -0.693 (inactive),-0.183 and 0.469,-0.05 and 0.0248,0.448 and 0.478,0.32 and 1.08,0.759 and 1.44
O=c1n(-c2ccccc2)c(=O)n2n1CC[C@@H]1C(=NOC[C@@H](O)COCc3ccco3)[C@H]3O[C@H]3[C@@H](O)[C@@H]12,0.0145 and -0.152,-2.38 (inactive) and 1.16 (inactive),-0.58 (inactive) and 0.962 (inactive),0.875 (inactive) and -0.227 (inactive),-0.218 (inactive) and 0.761 (inactive),0.312 and 0.0894,-0.0963 and -0.0407,0.716 and 0.965,0.289 and 0.457,1.7 and 0.769
C=CCN(CCCC)C(=O)C1N(C(C)(C)CO)C(=O)C2C(C(=O)O)C3C=CC21O3 (stereo not given),-1.3 and -0.176,0.194 (inactive) and -0.11 (inactive),0.264 (inactive) and 1.42 (inactive),-0.627 (inactive) and -0.611 (inactive),-0.414 (inactive) and -0.388 (inactive),-1.54 and -1.29,-0.208 and -0.157,-2.92 and -2.18,-2.77 and -2.67,-1.07 and -0.475
CCOC(=O)C[C@H]1[C@H](OC(=O)c2ccccc2-c2ccccc2)[C@@H](NC(=O)Cc2ccc(OC)cc2)c2cc(OCCCO)ccc2N1C(=O)c1ccc2ccccc2n1,0.0561 and 0.261,-0.319 (inactive) and 0.66 (inactive),-0.568 (inactive),7.64 (inactive) and -1.13 (inactive),-0.809 (inactive) and -0.751 (inactive),0.241 and 0.27,0.0543 and 0.168,0.0122 and -0.0425,0.19 and 0.686,0.207 and 0.3
CO[C@@H]1COC(=O)CC=C[C@H](C)COC(=O)[C@H](C)NC(=O)CC=C[C@H]1C,0.144,0.178 (inactive),0.213 (inactive),1.24 (inactive),-0.218 (inactive),0.477,-0.208,0.919,1.16,1.19
